Menin MLL FP FL = displaces fluorescein MLL peptide from human menin | FP activity change, % at 61.4 µM | Fluorescence polarization, fluorescein-MLL peptide displacement from menin | AID 1766 | 290,000 tested, under 10 active; active means well fitted curve in the direction sought with a large enough effect in the polarisation, not every such curve was filed as active; inconclusive means small, poorly fitted or top-dose-only effect, or effect the other way, or a change in a side signal; inactive means no such curve, though single readings can be large or run the other way; the % refers to the polarisation
Menin-MLL TR inh = displaces Texas Red mutant MLL peptide from human menin. 270,000 compounds, 0.23% hits. Potency, µM (top dose mostly 61.6 µM), actives largely listed as inhibitors. Menin + Texas Red MLL mutant peptide, fluorescence polarization. AID 1768. O00255; active means well fitted inhibition curve with a large enough effect in the polarisation, with a control signal flat, not every such curve was filed as active; inconclusive means small, poorly fitted or top-dose-only effect, or effect the other way, or a change in a side signal; inactive means no such curve, though single readings can be large or run the other way; the % refers to the polarisation
MBNL1-CUG inh = inhibitors of human MBNL1 binding to CUG repeat RNA. TR-FRET MBNL1-His/biotin-(CUG)12 binding, 665/545 ratio. Potency, µM (titrated, usually from 57.5 µM), actives largely listed as inhibitors. Q9NR56. 280,000 compounds, 0.036% hits; active means well fitted inhibition curve with a large enough effect in the signal ratio, with a control signal flat, not every such curve was filed as active; inconclusive means small, poorly fitted or top-dose-only effect, or effect the other way, or a change in a side signal; inactive means no such curve, though single readings can be large or run the other way; the % refers to the signal ratio
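Compound titration spanned 92 nM–58 uM against the MBNL1-His/biotin-(CUG)12 complex. After 60 min at room temperature with 5 nM streptavidin-XL665 and 0.055 ng/ul terbium anti-His, ratiometric 665/545 nm emission (Ex 340 nm) normalized to controls.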
CXXC DNA block = MLL CXXC-DNA interaction inhibition; Potency, µM (doses to about 115 µM), actives largely listed as inhibitors; 290,000 compounds, 0.037% hits; MLL-CXXC / FITC-HOXA9 DNA fluorescence polarization; Q03164; active means well fitted inhibition curve with a large enough effect in the polarisation, with a control signal flat, not every such curve was filed as active; inconclusive means small, poorly fitted or top-dose-only effect, or effect the other way, or a change in a side signal; inactive means no such curve, though single readings can be large or run the other way; the % refers to the polarisation
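Purified MLL-CXXC (added from a 7 uM solution) was preincubated 5 min at ambient with pinned compounds in 50 mM Tris-HCl pH 7.5, 50 mM NaCl, 1 mM DTT, 0.05% BSA. Fluorescein-labeled HOX-A9 DNA (50 nM solution) followed, 30 min, then polarization read.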
MBNL1-CUG FRET = MBNL1-poly(CUG) RNA binding inhibition confirmed | shares compounds with MBNL1-CUG inh | TR-FRET MBNL1-His / biotin-(CUG)12 binding, 60 min | Potency, µM (titrated, usually from 57.6 µM), actives largely listed as inhibitors | 140 compounds, 50% hits | AID 493199
MBNL1-CUG Alpha = MBNL1-CUG RNA binding inhibition, AlphaScreen validation | shares compounds with MBNL1-CUG inh | AlphaScreen MBNL1-His / biotin-(CUG)12 binding | Potency, µM (highest dose often 57.7 µM), usual class: inhibitors | 140 compounds, 30% hits | AID 493205
Menin-MLL HTRF = counter-screen for MBNL1-poly(CUG) RNA binding inhibitors; Potency, µM (doses to about 57.6 µM), hits mostly inhibitors; His-Menin/biotin-MLL peptide TR-FRET counterscreen; shares compounds with MBNL1-CUG inh; 120 compounds, 20% hits
Numbers stand for hits; [ ] = dose if it differs, or a comment. The sample as a whole holds a higher share of hits than the screen did. Unless noted, the call rests on the fitted dose curve; in most records, active means well fitted curve in the direction sought with a large enough effect; inconclusive means small, poorly fitted or top-dose-only effect, or another doubt; inactive means no such curve, though single readings can be large; an effect the other way counts as inactive or inconclusive.

OC[C@H]1NC[C@H](O)[C@@H](O)[C@@H]1O was read as Menin MLL FP FL inactive and Menin-MLL TR inh inactive.
`Oc1ccc(/C=N/Nc2nccnc2Cl)c(O)c1` gave Menin MLL FP FL inactive, Menin-MLL TR inh inconclusive, MBNL1-CUG inh inconclusive, CXXC DNA block inactive, MBNL1-CUG FRET inconclusive, MBNL1-CUG Alpha 6.5µM and Menin-MLL HTRF inactive.
`CCOP(=O)(OCC)C(=Cc1cc(C(C)(C)C)c(O)c(C(C)(C)C)c1)P(=O)(OCC)OCC` gave Menin MLL FP FL inactive and Menin-MLL TR inh inactive.
Screening CC(C)C[C@H](NC(=O)[C@@H](Cc1c[nH]c2ccccc12)NC(=O)[C@H](Cc1ccc(O)cc1)NC(=O)[C@H](CO)NC(=O)[C@H](Cc1c[nH]c2ccccc12)NC(=O)[C@H](Cc1cnc[nH]1)NC(=O)[C@@H]1CCC(=O)N1)C(=O)N[C@@H](CCCN=C(N)N)C(=O)N1CCC[C@H]1C(=O)NCC(N)=O returned Menin MLL FP FL inactive and Menin-MLL TR inh inactive.
CC[C@H](C)[C@H](NC(=O)[C@H](Cc1cnc[nH]1)NC(=O)[C@@H](NC(=O)[C@H](CCCNC(=N)N)NC(=O)[C@H](CCCCN)NC(=O)[C@H](CCCNC(=N)N)NC(=O)[C@H](CCCCN)NC(=O)[C@@H](N)CC(N)=O)[C@@H](C)CC)C(=O)NCC(=O)N1CCC[C@H]1C(=O)NCC(=O)N[C@@H](CCCNC(=N)N)C(=O)N[C@@H](C)C(=O)N[C@@H](Cc1ccccc1)C(=O)N[C@@H](Cc1ccc(O)cc1)C(=O)N[C@H](C(=O)N[C@H](C(=O)N[C@@H](CCCCN)C(=O)N[C@@H](CC(N)=O)C(=O)N[C@H](C(=O)N[C@H](C(=O)NCC(=O)N[C@H](C(=O)N[C@H](C(=O)N[C@@H](CS)C(=O)O)[C@@H](C)CC)[C@@H](C)O)[C@@H](C)CC)[C@@H](C)CC)[C@@H](C)O)[C@@H](C)O was read as Menin MLL FP FL inactive and Menin-MLL TR inh inconclusive.
`O=C(Nc1ccc(F)cc1)Nn1cnnc1` gave Menin MLL FP FL inactive, Menin-MLL TR inh inactive, MBNL1-CUG inh inactive and CXXC DNA block inactive.
`CCn1c(SCC(=O)Nc2nc(C)c(C)s2)nnc1-c1cccs1` gave Menin MLL FP FL inactive, Menin-MLL TR inh inactive, MBNL1-CUG inh 40µM, CXXC DNA block inactive, MBNL1-CUG FRET inactive, MBNL1-CUG Alpha inactive and Menin-MLL HTRF inactive.
COc1ccc(C(c2c(C)n(C)n(-c3ccccc3)c2=O)c2c(C)n(C)n(-c3ccccc3)c2=O)cc1OC was read as Menin MLL FP FL inactive, Menin-MLL TR inh inactive, MBNL1-CUG inh inactive and CXXC DNA block inactive.
Screening COc1ccc(CN2CCN(c3cccc(C)c3C)CC2)cc1OC returned Menin MLL FP FL inactive, Menin-MLL TR inh inactive, MBNL1-CUG inh 25µM, CXXC DNA block inactive, MBNL1-CUG FRET 16µM, MBNL1-CUG Alpha inactive and Menin-MLL HTRF inconclusive.
`OC[C@@H]1OC(O)[C@H](O)[C@H](O)[C@H]1O` (stereo not given in full) gave Menin MLL FP FL inactive and Menin-MLL TR inh inactive.
`COc1ccc(/C=N/Nc2nccnc2Cl)cc1` gave Menin MLL FP FL inactive, Menin-MLL TR inh inactive, MBNL1-CUG inh inconclusive, CXXC DNA block inactive, MBNL1-CUG FRET inconclusive, MBNL1-CUG Alpha inactive and Menin-MLL HTRF inactive.
For CC#CCN1c2ccccc2[C@]23C[C@@H](C(=O)OC)N(S(=O)(=O)c4ccc([N+](=O)[O-])cc4)C2=NC(C(=O)OC)=C(C(=O)OC)[C@H]13 the results were Menin MLL FP FL inactive[11.7 µM] and Menin-MLL TR inh inactive[11.7 µM].
Screening COc1cccc(/C=N/Nc2nccnc2Cl)c1O returned Menin MLL FP FL inactive, Menin-MLL TR inh inactive, MBNL1-CUG inh inconclusive, CXXC DNA block inactive, MBNL1-CUG FRET inconclusive, MBNL1-CUG Alpha 3.7µM and Menin-MLL HTRF inactive.
Screening CN(C(=O)COC(=O)c1ccc(-c2ccc(O)cc2)cc1)C1CCS(=O)(=O)C1 (stereo not given) returned Menin MLL FP FL inactive, MBNL1-CUG inh 40µM, CXXC DNA block inactive, MBNL1-CUG FRET inconclusive, MBNL1-CUG Alpha 21µM and Menin-MLL HTRF inactive.
COc1ccccc1NC(=O)Cc1cccs1 was read as Menin MLL FP FL inactive, Menin-MLL TR inh inactive, MBNL1-CUG inh inactive and CXXC DNA block inactive.
Screening CC1=CC(=C(c2ccc(N)cc2)c2ccc(N)cc2)C=CC1=N returned Menin MLL FP FL inactive, Menin-MLL TR inh inconclusive and CXXC DNA block inactive.
Screening C/C1=C2/[N-]C(C(CC(N)=O)[C@@]2(C)CCC(=O)NCC(C)OP(=O)([O-])O[C@H]2[C@@H](O)[C@@H](n3cnc4cc(C)c(C)cc43)O[C@@H]2CO)[C@]2(C)N=C(/C(C)=C3N=C(/C=C4N=C1C(CCC(N)=O)C\4(C)C)[C@@H](CCC(N)=O)[C@]\3(C)CC(N)=O)[C@@H](CCC(N)=O)[C@]2(C)CC(N)=O.CC(=O)O.[Co] (stereo not given in full) returned Menin MLL FP FL inactive, Menin-MLL TR inh inconclusive, CXXC DNA block inactive, MBNL1-CUG FRET 8.2µM and MBNL1-CUG Alpha 2.6µM.
`Cn1c(=O)c2c(ncn2CCO)n(C)c1=O` gave Menin MLL FP FL inactive, Menin-MLL TR inh inactive, MBNL1-CUG inh inactive, CXXC DNA block inactive, MBNL1-CUG FRET inactive, MBNL1-CUG Alpha inactive and Menin-MLL HTRF inactive.
`C=C(CO)C1Cc2c(ccc3c2OC2COc4cc(OC)c(OC)cc4C2C3=O)O1` (stereo not given) gave Menin MLL FP FL inconclusive and Menin-MLL TR inh inactive.
Screening COc1cccc(NC(=O)CSc2ncc(S(=O)(=O)c3ccccc3)c(=O)[nH]2)c1 returned Menin MLL FP FL inactive, MBNL1-CUG inh inactive and CXXC DNA block inactive.
Screening O=C(NCCCN1CCCCCC1)c1ccc(CS(=O)(=O)Cc2ccccc2F)o1 returned Menin MLL FP FL inactive, Menin-MLL TR inh inconclusive, MBNL1-CUG inh 40µM, CXXC DNA block inactive, MBNL1-CUG FRET inconclusive, MBNL1-CUG Alpha inactive and Menin-MLL HTRF inactive.
COC(=O)c1ccc(=O)c2nc3/c(=C/O)c(O)cc(=O)c3[nH]c12 was read as Menin MLL FP FL inconclusive, MBNL1-CUG inh inconclusive, CXXC DNA block inactive, MBNL1-CUG FRET 0.26µM, MBNL1-CUG Alpha 0.29µM and Menin-MLL HTRF inactive.
For COc1cc(OC)cc(C2=Nn3c(nnc3-c3ccccc3OC)SC2)c1 the results were Menin MLL FP FL inconclusive and Menin-MLL TR inh inactive.
